Test results: PubChem BioAssay (EPA / NIEHS)
Where “and” joins values, the source holds several entries; their conditions need not be identical. Equal entries are not always repeated. Some compounds were tested as several samples or in several runs, with calls that do not always agree. Calls of active or inactive are those of the source. How the source made its calls: active means hit-call score of the fitted dose curve at least 0.9, where 1 is the maximum; inactive means score below 0.9.

How the values were obtained:
[1] = read-out: Collagen IV, COL4A1 (gene 1282); experiment: BSK_MyoF_CollagenIV: BioMAP Diversity Plus: MyoF Assay for Collagen IV Biomarker Activity (AID 2284247); conditions: primary human lung fibroblasts
In short: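 ELISA read-out of Collagen IV in lung fibroblast cultures, 24 h post-dosing; gain of signal relative to DMSO vehicle baseline defines activity.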

[2] = read-out: Plasminogen activator inhibitor-1 (PAI1), SERPINE1 (gene 5054); experiment: BSK_MyoF_PAI1: BioMAP Diversity Plus: MyoF Assay for Plasminogen activator inhibitor-1 (PAI1) Biomarker Activity (AID 2284256); conditions: primary human lung fibroblasts
In short: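 In this multiplexed primary-cell system, fibroblasts from human lung received compound for 24 h before ELISA detection of PAI-1; overt toxicity was checked by SRB (0.1%, TCA-fixed, 560 nm) in parallel wells.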

[3] = read-out: Interleukin-8 (IL8), CXCL8 (gene 3576); experiment: BSK_MyoF_IL8: BioMAP Diversity Plus: MyoF Assay for Interleukin-8 (IL8) Biomarker Activity (AID 2284261); conditions: primary human lung fibroblasts
In short: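 DMSO-normalised, upward-fitted IL-8 ELISA signal; human lung fibroblasts, 24 h chemical treatment.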

Decorin, DCN (gene 1634) = experiment: BSK_MyoF_Decorin: BioMAP Diversity Plus: MyoF Assay for Decorin Biomarker Activity (AID 2284265); conditions: primary human lung fibroblasts
In short: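 In this multiplexed fibroblast system, secreted or surface decorin is detected by ELISA one day after dosing, with increases scored against the DMSO vehicle.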

[4] = read-out: Monokine induced gamma interferon (MIG), CXCL9 (gene 4283); experiment: BSK_KF3CT_MIG: BioMAP Diversity Plus: KF3CT Assay for Monokine induced gamma interferon (MIG) Biomarker Activity (AID 2284248); conditions: primary human keratinocytes with fibroblasts
In short: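 MIG in dosed human skin co-cultures was measured by ELISA at 24 h, relative to DMSO.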

[5] = read-out: Collagen I, COL1A1 (gene 1277); experiment: BSK_hDFCGF_CollagenI: BioMAP Diversity Plus: hDFCGF Assay for Collagen I Biomarker Activity (AID 2284250); conditions: primary human foreskin fibroblasts
In short: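 ELISA read-out of Collagen I in human dermal foreskin fibroblast cultures, 24 h after dosing. Gain of signal versus DMSO vehicle defines activity.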

[6] = read-out: Interferon-inducible T-cell alpha chemoattractant (ITAC), CXCL11 (gene 6373); experiment: BSK_hDFCGF_ITAC: BioMAP Diversity Plus: hDFCGF Assay for Interferon-inducible T-cell alpha chemoattractant (ITAC) Biomarker Activity (AID 2284251); conditions: primary human foreskin fibroblasts
In short: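 Chemical dosing of primary human foreskin fibroblast cultures preceded ELISA measurement of I-TAC at 24 h. Response was analysed in the positive direction using DMSO as baseline, while parallel SRB staining measured cytotoxicity.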

[7] = read-out: Plasminogen activator inhibitor-1 (PAI1), SERPINE1 (gene 5054); experiment: BSK_KF3CT_PAI1: BioMAP Diversity Plus: KF3CT Assay for Plasminogen activator inhibitor-1 (PAI1) Biomarker Activity (AID 2284252); conditions: primary human keratinocytes with fibroblasts
In short: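 Keratinocyte + dermal fibroblast co-culture (human primary); 24 h post-dose; PAI-1 by ELISA; gain-of-signal fit vs DMSO control.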

[8] = read-out: Interleukin-8 (IL8), CXCL8 (gene 3576); experiment: BSK_KF3CT_IL8: BioMAP Diversity Plus: KF3CT Assay for Interleukin-8 (IL8) Biomarker Activity (AID 2284254); conditions: primary human keratinocytes with fibroblasts
In short: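 Using parallel SRB-stained cultures to flag overt toxicity, the study quantified IL-8 by ELISA in human keratinocyte–foreskin fibroblast co-cultures 24 h after dosing, with DMSO as negative control and baseline.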

[9] = read-out: Vascular cell adhesion molecule 1 (VCAM1), VCAM1 (gene 7412); experiment: BSK_BF4T_VCAM1: BioMAP Diversity Plus: BF4T Assay for Vascular cell adhesion molecule 1 (VCAM1) Biomarker Activity (AID 2284249); conditions: primary human bronchial epithelial cells with fibroblasts
In short: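 Cell-surface VCAM-1 quantified by ELISA after 24 h chemical exposure of human bronchial epithelial/dermal fibroblast co-cultures, with SRB staining in parallel wells for cytotoxicity; DMSO baseline, positive-direction fitting.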

[10] = read-out: Monocyte Chemoattractant Protein-1 (MCP1), CCL2 (gene 6347); experiment: BSK_IMphg_MCP1: BioMAP Diversity Plus: IMphg Assay for Monocyte Chemoattractant Protein-1 (MCP1) Biomarker Activity (AID 2284253); conditions: primary human endothelial cells with macrophages
In short: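 ELISA readout of MCP-1 at 24 hours in IMphg co-cultures of venular endothelial cells and macrophages, normalised to DMSO; parallel cultures stained with sulforhodamine B for overt cytotoxicity.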

[11] = read-out: Macrophage Inflammatory Protein-1 Alpha (MIP1a), CCL3 (gene 6348); experiment: BSK_IMphg_MIP1a: BioMAP Diversity Plus: IMphg Assay for Macrophage Inflammatory Protein-1 Alpha (MIP1a) Biomarker Activity (AID 2284255); conditions: primary human endothelial cells with macrophages
In short: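 MIP-1a protein levels were quantified by ELISA after 24 h treatment of human endothelial cell–macrophage co-cultures, compared with DMSO. Parallel cultures were fixed with TCA and stained with 0.1% SRB to gauge overt cytotoxicity.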

CD69, CD69 (gene 969) = experiment: BSK_IMphg_CD69: BioMAP Diversity Plus: IMphg Assay for CD69 Biomarker Activity (AID 2284257); conditions: primary human endothelial cells with macrophages
In short: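 Readout is ELISA for CD69 in primary human venular endothelial cell/macrophage co-culture, taken at 24 h post-dosing. SRB staining of parallel cultures gauged overt cytotoxicity; signal increase versus DMSO defined activity.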

[12] = read-out: Eotaxin 3, CCL26 (gene 10344); experiment: BSK_BF4T_Eotaxin3: BioMAP Diversity Plus: BF4T Assay for Eotaxin 3 Biomarker Activity (AID 2284258); conditions: primary human bronchial epithelial cells with fibroblasts
In short: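 ELISA measurement of Eotaxin-3 after 24 h chemical exposure in a bronchial epithelial/dermal fibroblast co-culture, with DMSO as baseline. Parallel SRB staining (0.1% SRB after 10% TCA fixation, 560 nm) flagged overt cytotoxicity.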

[13] = read-out: Monocyte Chemoattractant Protein-1 (MCP1), CCL2 (gene 6347); experiment: BSK_BF4T_MCP1: BioMAP Diversity Plus: BF4T Assay for Monocyte Chemoattractant Protein-1 (MCP1) Biomarker Activity (AID 2284259); conditions: primary human bronchial epithelial cells with fibroblasts
In short: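 MCP-1 ELISA readout taken 24 h after dosing in the BF4T system (bronchial epithelial cells plus dermal fibroblasts). Parallel SRB total-protein staining flagged cytotoxicity; DMSO served as baseline, positive fitting direction.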

[14] = read-out: Intercellular Adhesion Molecule 1 (ICAM1), ICAM1 (gene 3383); experiment: BSK_BF4T_ICAM1: BioMAP Diversity Plus: BF4T Assay for Intercellular Adhesion Molecule 1 (ICAM1) Biomarker Activity (AID 2284260); conditions: primary human bronchial epithelial cells with fibroblasts
In short: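 ICAM-1 levels measured by ELISA after 24 h chemical treatment of bronchial epithelial cell/dermal fibroblast co-cultures, read against DMSO baseline. Overt cytotoxicity checked in parallel cultures by sulforhodamine B staining.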

CD90, THY1 (gene 7070) = experiment: BSK_BF4T_CD90: BioMAP Diversity Plus: BF4T Assay for CD90 Biomarker Activity (AID 2284262); conditions: primary human bronchial epithelial cells with fibroblasts
In short: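 CD90 levels by ELISA after 24 h treatment of human bronchial epithelial cell/dermal fibroblast cultures, analysed versus DMSO. Overt cytotoxicity checked in parallel cultures by sulforhodamine B staining.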

[15] = read-out: Interleukin-8 (IL8), CXCL8 (gene 3576); experiment: BSK_BF4T_IL8: BioMAP Diversity Plus: BF4T Assay for Interleukin-8 (IL8) Biomarker Activity (AID 2284263); conditions: primary human bronchial epithelial cells with fibroblasts
In short: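 Human bronchial epithelial cells with dermal fibroblasts co-culture; IL-8 measured by ELISA 24 hours after dosing, fitted vs DMSO. Cytotoxicity tracked in parallel cultures by SRB total-protein staining.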

[16] = read-out: Interleukin-1 alpha (IL1a), IL1A (gene 3552); experiment: BSK_BF4T_IL1a: BioMAP Diversity Plus: BF4T Assay for Interleukin-1 alpha (IL1a) Biomarker Activity (AID 2284264); conditions: primary human bronchial epithelial cells with fibroblasts
In short: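 ELISA read-out of IL-1α from bronchial epithelial cell/dermal fibroblast co-cultures 24 h after compound addition. Increases scored against DMSO negative control. Cytotoxicity monitored by sulforhodamine B staining of parallel cultures.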

KRT18 (gene 3875) = experiment: BSK_BF4T_Keratin818: BioMAP Diversity Plus: BF4T Assay for Keratin 818 Biomarker Activity (AID 2284266); conditions: primary human bronchial epithelial cells with fibroblasts
In short: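 Keratin 8/18 levels quantified by ELISA after 24 h chemical treatment of bronchial epithelial cell/dermal fibroblast co-cultures, fitted in positive direction relative to DMSO. Parallel SRB staining tracks overt cytotoxicity.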

Measured: AC50

CC1(C)[C@H](C=C(Cl)Cl)[C@H]1C(=O)OCc1cccc(Oc2ccccc2)c1
inactive: [1] | [2] | [3] | Decorin, DCN (gene 1634)

CCCO[Si](OCCC)(OCCC)OCCC
inactive: [4] | [5] | [6] | [7] | [8]

O=S(=O)(O)C(F)(F)C(F)(F)OC(F)(F)C(F)(F)F
inactive: all assays above

CCC(=O)OCC=Cc1ccccc1
inactive: [1] | [2] | [3] | Decorin, DCN (gene 1634)

CCCCCCCC1CCCC1=O (stereo unspecified)
inactive: [1] | [2] | [3] | Decorin, DCN (gene 1634)

c1ccc(OCCOc2ccccc2)cc1
inactive: [4] | [5] | [6] | [7] | [8]

CC(C)(C)c1cccc(O)c1
inactive: [1] | [2] | [3] | Decorin, DCN (gene 1634)

CC=CC(=O)C1=C(C)C=CCC1(C)C
inactive: [1] | [2] | [3] | Decorin, DCN (gene 1634)

O=C(O)C(F)(F)OC(F)(F)C(F)(F)OC(F)(F)C(F)(F)C(F)(F)C(F)(F)F
active: [1] 43.5 µM and 38.4 µM | [6] 10.9 µM and 17.6 µM | [8] 42.7 µM | CD69, CD69 (gene 969) 40.3 µM | [12] 5.34 µM and 2.49 µM | [13] 8.8 µM and 220 nM | [15] 1.82 µM and 4.77 µM
inactive: [4] | [9] | [5] | [7] | [10] | [8] | [11] | [2] | CD69, CD69 (gene 969) | [14] | [3] | CD90, THY1 (gene 7070) | [16] | Decorin, DCN (gene 1634) | KRT18 (gene 3875)

C=CC(=O)OCC(CO)(COC(=O)C=C)COC(=O)C=C
active: [2] 2.88 µM | [3] 4.24 µM | Decorin, DCN (gene 1634) 3.97 µM
inactive: [1]

OCC(F)(OC(F)(F)C(F)(OC(F)(F)C(F)(F)C(F)(F)F)C(F)(F)F)C(F)(F)F (stereo unspecified)
inactive: [1] | [9] | [5] | [10] | [8] | [11] | [2] | CD69, CD69 (gene 969) | [12] | [13] | [14] | [3] | CD90, THY1 (gene 7070) | [15] | [16] | Decorin, DCN (gene 1634) | KRT18 (gene 3875)
active: [1] 3.9 µM | [4] 5.41 µM and 3.33 µM | [6] 2.4 µM and 2.03 µM | [7] 5 µM and 4.79 µM | [10] 4.65 µM | [8] 4.96 µM | [13] 4.19 µM

CC(=O)OCC=C(C)CCC=C(C)CCC=C(C)C
inactive: [1] | [2] | [3] | Decorin, DCN (gene 1634)

CC(=O)c1ccc(C)cc1
inactive: [4] | [5] | [6] | [7] | [8]

CC(=O)CCC=C(C)CCC=C(C)C
inactive: [1] | [3] | Decorin, DCN (gene 1634)
active: [2] 0.016 µM

CC(C)Cc1ccc(C(C)C(=O)O)cc1 (stereo unspecified)
inactive: [1] | [2] | [3] | Decorin, DCN (gene 1634)

CCCCN(CCO)CCO
inactive: [4] | [5] | [6] | [7] | [8]

CC(C)(CO)CO
inactive: [4] | [5] | [6] | [7] | [8]

COc1ccccc1NC(=O)CC(C)=O
inactive: [1] | [2] | [3] | Decorin, DCN (gene 1634)
